Experimental data as given in PubChem BioAssay AID588519 (ICCB-Longwood Screening Facility, Harvard Medical School, 2011).
“And” between values parts separate entries of the source, which are not always exact repeats. Equal entries are not always repeated. Hit rate of the full screen: of about 150,000 compounds, about 1,000 (0.67%) were called active. Cut-off read from the data, not from the text of the source: active = % elongation below about 90%; inactive = the rest, inconclusive results apart. This excerpt belongs to a sample that is enriched for actives.

Target: Genome polyprotein (Poliovirus type 1 (strain Mahoney)) (UniProt P03300)
Test: poliovirus RdRp elongation inhibitors, primary screen, biochemical, fluorescence polarization, total intensity (AID 588519); for z-score: compound at 16.7 µg/mL
Conditions: poliovirus polymerase elongation, stronger effect = lower value; for % elongation: compound at 16.7 µg/mL; for z-score: measured here: FP z-score
[1] = measured here: total intensity read-out

Sequence of Genome polyprotein (Poliovirus type 1 (strain Mahoney)) (P03300 1749-2209 limits assumed): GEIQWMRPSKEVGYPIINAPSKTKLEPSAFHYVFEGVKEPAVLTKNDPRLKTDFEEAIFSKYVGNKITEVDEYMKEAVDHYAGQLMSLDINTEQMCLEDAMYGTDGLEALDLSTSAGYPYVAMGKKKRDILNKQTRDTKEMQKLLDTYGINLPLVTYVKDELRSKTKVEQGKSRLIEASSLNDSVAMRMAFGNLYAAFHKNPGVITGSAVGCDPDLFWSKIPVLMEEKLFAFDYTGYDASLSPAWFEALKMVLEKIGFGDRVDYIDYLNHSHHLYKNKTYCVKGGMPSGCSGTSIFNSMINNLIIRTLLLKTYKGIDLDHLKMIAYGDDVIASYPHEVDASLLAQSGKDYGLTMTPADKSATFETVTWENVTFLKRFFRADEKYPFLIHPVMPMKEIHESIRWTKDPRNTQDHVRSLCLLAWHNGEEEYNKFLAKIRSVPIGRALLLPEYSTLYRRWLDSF

Structure (SMILES)	% elongation	z-score	% elongation [1]
Cc1cc(/C=C/C(=O)N2CCCC2c2cccs2)c(C)n1Cc1ccco1 (configuration not stated)	104% (inactive)	0.6	98%
CC(=O)Nc1nc2ccccc2n1Cc1ccc(C)cc1	100% (inactive)	-0.7	102%
CCN(CC)CCNC(=O)c1cc2c(=O)oc3ccc(C)cc3c2s1	89% (active)	-1.5	89%
Cc1cccc(-n2c(Cn3ccc(C)n3)n[nH]c2=S)c1	104% (inactive)	0.5	105%
CCOc1ccccc1N(CC(=O)NC)S(C)(=O)=O	102% (inactive)	0.4	103%
O=C(O)CSc1ccc(S(=O)(=O)N2CCCC2)cn1	105% (inactive)	0.2	99%
C=CCSc1nnc(NC(=O)CSc2nc(C)cc(=O)[nH]2)s1	88% (active)	-4	65%
Oc1c(C(c2cccnc2)N2CCOCC2)ccc2cccnc12 (configuration not stated)	85% (inactive)	-2.9	110%
C=C(C)CNC(=S)NN	83% (active)	-1.3	86%
O=C(CSC(=S)N1CCCC1)Nc1ccccc1OC(F)F	105% (inactive)	0.5	104%
CCN(C(=O)CSc1nnc2scc(-c3cccc(OC)c3)n12)c1ccccc1	103% (inactive)	0.2	100%
CCc1ccccc1N1CC(c2nc3ccccc3n2CCCCOc2ccccc2)CC1=O (configuration not stated)	63% (active)	-7.7	68%
O=C1S/C(=C/c2cc3c(cc2Cl)OCO3)C(=O)N1c1ccccc1	100% (inactive)	-0.4	103%
O=C(NCc1ccco1)c1cc(Cl)cc(Cl)c1	99% (inactive)	-0.7	104%
O=C1CCC/C1=C1\SCC(=O)N1c1ccccc1	101% (inactive)	-0.3	99%
COCCNC(=O)N1c2ccccc2Sc2ccccc21	103% (inactive)	0.4	100%
CCN(CC)C(=O)C1Sc2nnc(-c3ccccc3)n2NC1c1ccccc1 (configuration not stated)	101% (inactive)	0.1	102%
CCC(=O)c1ccc(OCC(=O)NC2CCCCC2C)cc1 (configuration not stated)	101% (inactive)	-0.4	93%
COc1ccc(-c2noc(CC(=O)N(C)c3ccccc3)n2)cc1	106% (inactive)	0.7	100%
COc1ccccc1NC(=O)Nc1cc(C(C)(C)C)nn1-c1ccccc1	105% (inactive)	0.5	102%
Cc1ccc2nc(Nc3ccccc3)cc(C)c2c1	110% (inactive)	0.8	111%
O=C(O)CCCN1C(=O)c2ccccc2Sc2ncccc21	101% (inactive)	-0.2	105%
O=C(CCc1ccccc1)NCC1COC2(CCCCC2)O1 (configuration not stated)	106% (inactive)	0.3	112%
Cc1cc(NC(=O)c2ccccc2C)no1	103% (inactive)	0.4	103%
COc1ccccc1C(=O)COC(=O)COc1ccc(C#N)cc1	108% (inactive)	0.7	108%
CCOc1ccccc1NC(=O)Cn1c2ncccc2c(=O)n1-c1ccc(C)c(C)c1	107% (inactive)	0	105%
CCn1c(C(C)C)n[nH]c1=S	103% (inactive)	0.6	102%

Structure (SMILES)	% elongation	z-score	% elongation [1]
O=C(COC(=O)c1cc(=O)[nH]c2ccccc12)NCc1ccco1	107% (inactive)	0.6	101%
COC(=O)c1c(NC(=O)CCCOc2ccccc2)sc2c1CCC(C)C2 (configuration not stated)	105% (inactive)	0.2	112%
O=c1c(Cl)c(Cl)cnn1-c1nc2ccccc2[nH]1	48% (active)	-5.8	58%
CCNC(=O)N1c2ccccc2Sc2ccccc21	101% (inactive)	0.2	103%
Cc1ccc(NC(=O)COc2ccccc2O)cc1C	103% (inactive)	0.1	104%
COC(=O)c1ccccc1NC(=O)C1CC(c2cccc(Br)c2)=NO1 (configuration not stated)	104% (inactive)	0.6	106%
Sc1ccc2ccccc2c1	90% (active)	-1.5	91%
Cc1cc(Sc2nnc(C)s2)c2ccccc2n1	86% (active)	-1.5	83%
COc1ccccc1CNC(=O)CS(=O)(=O)c1cccc2nsnc12	105% (inactive)	-0.4	112%
COc1ccccc1CNCc1ccc(C(=O)O)s1	108% (inactive)	0.4	113%
O=C1c2ccccc2C(=O)N1CC1OCc2ccccc2CO1	103% (inactive)	0.3	110%
Cc1ccc(-c2nc(S(=O)(=O)c3ccc(C)cc3)c(N3CCCCCC3)o2)cc1	100% (inactive)	-1.6	104%
O=C(O)COc1cc(Br)c(Br)c(Br)c1O	102% (inactive)	0.1	92%
CCOC(=O)C1=C(C)NC(=O)NC1c1ccccc1 (configuration not stated)	101% (inactive)	-0.1	102%
CC(C)(C)NCC(O)COc1c(Br)ccc2c1sc1nc3n(c(=O)c12)CCCCC3 (configuration not stated)	69% (active)	-4.7	96%
O=C1CCC(=O)N1C(c1ccccc1)c1ccccc1	104% (inactive)	0.6	103%
COC(=O)C1CCN(S(=O)(=O)c2ccc(Cl)cc2)CC1	103% (inactive)	0.2	102%
CC(C)c1ccc(C2CC(=O)N3CN(C4CCCCC4)CSC3=C2C#N)cc1 (configuration not stated)	81% (active)	-3.5	82%
O=c1ccc(-c2ccc(S(=O)(=O)N3CCc4ccccc43)o2)n[nH]1	102% (inactive)	0.6	108%
CCOC(=O)c1cnc2c(C)c(C)ccc2c1NCCCN(C)C	69% (active)	-5	53%
CCOc1ccc(NC(=O)c2c(NCc3cccc(OC)c3OC)sc3c2CCC3)cc1	108% (inactive)	0.4	114%
CCN(CC)CCN1COc2c(cc(Cl)c3cccnc23)C1	84% (active)	-5.8	80%
CCOc1ccc(N2CC(c3nc4ccccc4n3CCOc3ccc(OC)cc3)CC2=O)cc1 (configuration not stated)	111% (inactive)	0.9	107%
Cc1ccc(-n2c(=O)c3cccnc3n2CC(=O)Nc2ccccc2C(F)(F)F)cc1C	110% (inactive)	0.2	105%
CC(=O)Nc1c(C)ccc(NC(=O)C2C(C=C(C)C)C2(C)C)c1C (configuration not stated)	102% (inactive)	-0.1	102%
CCOC(=O)c1c(C)c(-c2ccccc2)n(CC(=O)N2CCN(c3ccccn3)CC2)c1C	99% (inactive)	-0.8	104%
Cc1cc(=O)[nH]c(SC(C)C(=O)NC2CCCCC2)n1 (configuration not stated)	99% (inactive)	-0.4	103%

Structure (SMILES)	% elongation	z-score	% elongation [1]
Cc1cccc(OCCCC(=O)Nc2sc3c(c2C(N)=O)CCC(C)C3)c1 (configuration not stated)	101% (inactive)	-0.6	102%
CCCC(Nc1cc(Cl)cc(Cl)c1)n1nnc2ccccc21 (configuration not stated)	104% (inactive)	0.1	110%
CCCCN(C)C(=O)C1CCCN(c2nnc(C)c3c(C)n(-c4ccccc4)nc23)C1 (configuration not stated)	101% (inactive)	-0.1	103%
O=C(Nc1ccc(Cl)cc1Cl)C1CC(=O)N(C2CCCCC2)C1 (configuration not stated)	105% (inactive)	0.2	102%
CCOc1ccc(OCC(=O)OC(C)C(=O)Nc2ncc(Cl)cc2Cl)cc1 (configuration not stated)	106% (inactive)	0.3	97%
O=c1[nH]c(CN2CCCC2c2ccc3c(c2)OCCO3)nc2cc(Cl)ccc12 (configuration not stated)	102% (inactive)	0	104%
COc1ccc(-c2cc(C(=O)Nc3sc4c(c3C(N)=O)CCCC4)no2)cc1	100% (inactive)	-0.5	102%
O=C1c2ccccc2C(=O)C1c1ccc2ccccc2c1	93% (inactive)	-1.3	92%
O=C1Nc2ccccc2C1=Nc1cccc(C(F)(F)F)c1	88% (active)	-1.2	90%
O=C(O)/C(=C/C(=O)c1ccccc1)Nc1ccc(OC(F)(F)F)cc1	103% (inactive)	0	111%
CCn1c(=O)c(=O)n(CC)c2cc(N3CCCCC3)c(NC(=O)c3cccc(F)c3)cc21	104% (inactive)	-0.3	107%
CCOCCCNC(=O)c1c(NC(=O)Cc2coc3ccc(C)cc23)sc2c1CCC2	116% (inactive)	0.1	114%
COc1ccc(O)c(C(=O)c2cnn3c(N)nnc3c2)c1	84% (active)	-2.3	84%
Cc1[nH]c(=O)[nH]c(=O)c1N	100% (inactive)	-0.5	100%
CCN(CC(=O)Nc1ccc(S(=O)(=O)N2CCCC2)cc1)CC(=O)Nc1cccc(OC)c1	89% (active)	-1.2	88%
O=C(O)/C=C/c1ccc2c(c1)OCCO2	102% (inactive)	0.1	99%
CN(Cc1ccccc1)C(=O)Cn1cnc(S(=O)(=O)N2CCCC2)c1	103% (inactive)	1	101%
O=C(ON1C(=O)CCC1=O)c1ccccc1	80% (active)	-2.1	89%
CC[N+](C)(CC)CCC[n+]1c(-c2ccccc2)c2cc(N)ccc2c2ccc(N)cc21	-41% (active) and -58% (active) and 65% (active)	-17 and -9.9 and -6.6	-18% and -15% and 39%
CCCCOC(=O)Nc1nccs1	100% (inactive)	-0.4	99%
COc1ccc(OCCCn2c(C3CC(=O)N(c4ccc(F)cc4)C3)nc3ccccc32)cc1 (configuration not stated)	109% (inactive)	0.4	110%
N#Cc1cnn(-c2nc3ccccc3[nH]2)c1N	105% (inactive)	0.3	104%
COC(=O)C1=CN(CCc2ccccc2)C=C(C(=O)OC)C1C(=O)OC	107% (inactive)	0.6	108%
Cc1ccccc1CN1CCCN(Cc2ccccc2)S1(=O)=O	103% (inactive)	0.1	99%
CCOC(=O)c1cnc2c(C)cc(Cl)cc2c1NCCc1ccc(OC)c(OC)c1	104% (inactive)	-0.4	104%
